Records with an inconclusive call do not appear. Entries that show only a call come without a potency. Active and inactive are the calls of the source. The call rests on the fitted dose curve; in most records, active means well fitted inhibition curve with a large enough effect; inconclusive means small, poorly fitted or top-dose-only effect; inactive means no such curve, though single readings can be large or run the other way.
Test: Primary qHTS for inhibitors of La Crosse Virus (LACV) - induced cell death in SH-SY5Y cells (AID 1508616);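 further: top concentration of the series differs between compounds; higher means more rescue of cells from virus-induced death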
Conditions: SH-SY5Y LACV cytopathicity rescue, ATP luminescence, 6 d; series mostly up to 9.63 µM
How it was run: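 Readout was luminescence from ATPLite 1step added after a 6-day LACV infection (0.01 MOI) of SH-SY5Y cells that had received pin-transferred compound 24 hr after seeding.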
In the case of CCC1(O)CC2CN(CCc3c([nH]c4ccccc34)[C@@](C(=O)OC)(c3cc4c(cc3OC)N(C)C3[C@]45CCN4CC=C[C@@](CC)([C@@H](OC(C)=O)[C@]3(O)C(=O)OC)[C@H]45)C2)C1 (some centres not stated), the Potency is reported as “inactive”.
In the case of N#C/C(=C\c1ccc(O)c(O)c1)C(=O)NCCc1ccccc1, the Potency is reported as “inactive”.
In the case of C=C1C[C@@]23CC[C@H]4[C@@](C)(CCC[C@@]4(C)C(=O)OC4OC(CO)C(O)C(O)C4O)[C@@H]2CC[C@]1(OC1OC(CO)C(O)C(O)C1OC1OC(CO)C(O)C(O)C1O)C3 (some centres not stated), the Potency is reported as “inactive”.
In the case of CC(C)NC[C@H](O)COc1cccc2ccccc12, the Potency is reported as “inactive”.
In the case of CCC1(O)CC2CN(CCc3c([nH]c4ccccc34)[C@@](C(=O)OC)(c3cc4c(cc3OC)N(C=O)C3[C@]45CCN4CC=C[C@@](CC)([C@@H](OC(C)=O)[C@]3(O)C(=O)OC)[C@H]45)C2)C1 (some centres not stated), the Potency is reported as “inactive”.
With N#C/C(=C\c1ccc(O)c(O)c1)C(=O)NCCCNC(=O)/C(C#N)=C/c1ccc(O)c(O)c1 the Potency was “inactive”.
With COc1cc(/C=C(\C#N)C(=O)Nc2nnc(C(F)(F)F)s2)ccc1OCc1ccc(C(F)(F)F)cc1C(F)(F)F the Potency was “inactive”.
In the case of CCCOC(=O)c1c(-c2ccccc2)nc(CC)c(C(=O)SCC)c1CCC, the Potency is reported as “inactive”.
With CNCCc1cnc(CCC(c2ccccc2)c2ccccc2)[nH]1 the Potency was “inactive”.
With O=c1[nH]c(=S)[nH]c(-c2ccccc2)c1Cc1c(O)ccc2ccccc12 the Potency was “inactive”.
In the case of N#CC(=C(\N)Sc1ccccc1N)/C(C#N)=C(/N)Sc1ccccc1N, the Potency is reported as “inactive”.
For CC(=O)SC1CC2=CC(=O)CC[C@]2(C)C2CC[C@@]3(C)C(CC[C@@]34CCC(=O)O4)C12 (some centres not stated), the Potency was “inactive”.
For COc1cc([C@@H]2c3cc4c(cc3[C@H](O)C3COC(=O)[C@@H]32)OCO4)cc(OC)c1OC (some centres not stated), the Potency was “inactive”.
With NC(C(=O)N[C@@H]1C(=O)N2C(C(=O)O)=C(Cl)CS[C@H]12)c1ccccc1 (some centres not stated) the Potency was “inactive”.
For CCCCCCCCCCC(C)(C)C(=O)Nc1c(OC)cc(OC)cc1OC, the Potency was “inactive”.
For O=C(O)/C=C/c1ccc(O)c(O)c1, the Potency was “inactive”.
In the case of O=C(O)/C=C/c1cnc[nH]1, the Potency is reported as “inactive”.
In the case of N#Cc1cc2nc(O)c(O)nc2cc1[N+](=O)[O-], the Potency is reported as “inactive”.
In the case of C/C(=C\c1ccc(C(=O)O)cc1)c1ccc2c(c1)C(C)(C)CCC2(C)C, the Potency is reported as “inactive”.
With C=CC1(C)CC(=O)C2(O)C(C)(O1)C(OC(C)=O)C(O)C1C(C)(C)CCC(O)C12C (configuration not stated) the Potency was “inactive”.
With NC(=Nc1ccccc1)NC(=O)c1nc(Cl)c(N)nc1N the Potency was “inactive”.
For NC(N)=[N+]1CCc2ccccc2C1, the Potency was “inactive”.
In the case of CNCCNS(=O)(=O)c1cccc2cnccc12, the Potency is reported as “inactive”.
With CC#CCOC(=O)c1c(C)nc2sc3c(c2c1N)CCC(O)C3 (configuration not stated) the Potency was “inactive”.
In the case of NC1CONC1=O (configuration not stated), the Potency is reported as “inactive”.
In the case of O=C1NC(=O)c2cc(Nc3ccccc3)c(Nc3ccccc3)cc21, the Potency is reported as “inactive”.
With CC(C)(C)c1cc(/C=C(\C#N)C(N)=S)cc(C(C)(C)C)c1O the Potency was “inactive”.
For C[C@]12C=CC(=O)C=C1CC[C@@H]1C2=CC[C@]2(C)[C@@H](C(=O)CN3CCN(c4cc(N5CCCC5)nc(N5CCCC5)n4)CC3)CC[C@@H]12, the Potency was “inactive”.
For C[C@@]1(C2CCCC2)Cc2cc(OCC(=O)O)c(Cl)c(Cl)c2C1=O, the Potency was “inactive”.
In the case of Nn1nnc2ccccc21, the Potency is reported as “inactive”.
For NC1C=CC=C(C(=O)O)C1 (configuration not stated), the Potency was “inactive”.
In the case of C=CCN1CCc2c(cc(O)c(O)c2Br)[C@@H](c2ccccc2)C1, the Potency is reported as “inactive”.
